Values joined by “and” are separate entries in the source; they are usually repeats but may differ in a detail not shown here. Identical values can stand only once. Like-named read-outs stand apart in the source and are kept apart here.
What was measured:
Conditions in all cases: concentration: 1 μM, replicates: in singlicate, n = 1
PRKCI = test system: PRKCI
PRKCQ = test system: PRKCQ
PRKD1 = test system: PRKD1
PRKD2 = test system: PRKD2
PRKD3 = test system: PRKD3
PRKG1 = test system: PRKG1
PRKG2 = test system: PRKG2
PRKR = test system: T1, PRKR
T1 construct: gene EIF2AK2

PRKX = test system: PRKX
PRP4 = test system: PRP4
PYK2 = test system: T2, PYK2
T2 construct: gene PTK2B

QSK = test system: QSK
RAF1 = test system: RAF1
RET = test system: RET
RIOK1 = test system: RIOK1
RIOK2 = test system: RIOK2
RIOK3 = test system: RIOK3
RIPK1 = test system: RIPK1
RIPK2 = test system: RIPK2
RIPK4 = test system: RIPK4
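Note: KINOMEscan kinase panel screen.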

CC(=O)Nc1ccc(COc2ccc(Nc3ccnc4cc(-c5ccccn5)ccc34)cc2)cc1.Cl [GW440148]
%Inh (PRKCI): 15%
%Inh (PRKCQ): 0%
%Inh (PRKD1): 18%
%Inh (PRKD2): 14%
%Inh (PRKD3): 0%
%Inh (PRKG1): 0%
%Inh (PRKG2): 8%
%Inh (PRKR): 27%
%Inh (PRKX): 12%
%Inh (PRP4): 27%
%Inh (PYK2): 0%
%Inh (QSK): 0%
%Inh (RAF1): 5%
%Inh (RET): 2%
%Inh (RIOK1): 13%
%Inh (RIOK2): 0%
%Inh (RIOK3): 35%
%Inh (RIPK1): 22%
%Inh (RIPK2): 93.2%
%Inh (RIPK4): 19%

Cl.Oc1cccc(Nc2ccnc3cc(-c4ccncc4)ccc23)c1 [GW494601]
%Inh (PRKCI): 22%
%Inh (PRKCQ): 0%
%Inh (PRKD1): 25%
%Inh (PRKD2): 29%
%Inh (PRKD3): 17%
%Inh (PRKG1): 0%
%Inh (PRKG2): 1%
%Inh (PRKR): 21%
%Inh (PRKX): 0%
%Inh (PRP4): 34%
%Inh (PYK2): 0%
%Inh (QSK): 63%
%Inh (RAF1): 22%
%Inh (RET): 99.9%
%Inh (RIOK1): 0%
%Inh (RIOK2): 0%
%Inh (RIOK3): 0%
%Inh (RIPK1): 15%
%Inh (RIPK2): 83%
%Inh (RIPK4): 47%

CC(C)Oc1ccc2c(-c3ccnc(Nc4ccc(N5CCN(C)CC5)cc4)n3)cnn2n1 [GW696155]
%Inh (PRKCI): 26%
%Inh (PRKCQ): 0%
%Inh (PRKD1): 86%
%Inh (PRKD2): 97.6%
%Inh (PRKD3): 100%
%Inh (PRKG1): 0%
%Inh (PRKG2): 4%
%Inh (PRKR): 92.2%
%Inh (PRKX): 0%
%Inh (PRP4): 95%
%Inh (PYK2): 42%
%Inh (QSK): 23%
%Inh (RAF1): 0%
%Inh (RET): 56%
%Inh (RIOK1): 99.9%
%Inh (RIOK2): 90%
%Inh (RIOK3): 95.4%
%Inh (RIPK1): 40%
%Inh (RIPK2): 15%
%Inh (RIPK4): 27%

COCCNC(=O)c1ccc(-c2cc(C(=O)NC3CC3)cc(F)c2C)cc1 [GW868318]
%Inh (PRKCI): 9%
%Inh (PRKCQ): 2%
%Inh (PRKD1): 2%
%Inh (PRKD2): 0%
%Inh (PRKD3): 0%
%Inh (PRKG1): 7%
%Inh (PRKG2): 27%
%Inh (PRKR): 4%
%Inh (PRKX): 0%
%Inh (PRP4): 0%
%Inh (PYK2): 4%
%Inh (QSK): 26%
%Inh (RAF1): 7%
%Inh (RET): 0%
%Inh (RIOK1): 0%
%Inh (RIOK2): 7%
%Inh (RIOK3): 0%
%Inh (RIPK1): 0%
%Inh (RIPK2): 8%
%Inh (RIPK4): 47%

CCc1nc(-c2cccc(C)c2)c(-c2ccnc(NCc3ccccc3)c2)s1
%Inh (PRKCI): 0%
%Inh (PRKCQ): 31%
%Inh (PRKD1): 0%
%Inh (PRKD2): 13%
%Inh (PRKD3): 0%
%Inh (PRKG1): 0%
%Inh (PRKG2): 0%
%Inh (PRKR): 0%
%Inh (PRKX): 0%
%Inh (PRP4): 6%
%Inh (PYK2): 9%
%Inh (QSK): 0%
%Inh (RAF1): 24%
%Inh (RET): 4%
%Inh (RIOK1): 10%
%Inh (RIOK2): 0%
%Inh (RIOK3): 22%
%Inh (RIPK1): 0%
%Inh (RIPK2): 26%
%Inh (RIPK4): 0%

Cl.Cl.Cl.Fc1ccc(-c2ncn(C3CCNCC3)c2-c2ccnc(Nc3ccccc3)n2)cc1 [SB-238039]
%Inh (PRKCI; 1 µM): 53% and 34%
%Inh (PRKCQ; 1 µM): 20% and 50%
%Inh (PRKD1; 1 µM): 96.5% and 91.3%
%Inh (PRKD2; 1 µM): 95.3% and 91.8%
%Inh (PRKD3; 1 µM): 88% and 90.8%
%Inh (PRKG1; 1 µM): 3% and 0%
%Inh (PRKG2; 1 µM): 0% and 28%
%Inh (PRKR; 1 µM): 0% and 3%
%Inh (PRKX): 0%
%Inh (PRP4; 1 µM): 32% and 0%
%Inh (PYK2; 1 µM): 0% and 12%
%Inh (QSK): 0%
%Inh (RAF1; 1 µM): 18% and 8%
%Inh (RET; 1 µM): 8% and 20%
%Inh (RIOK1; 1 µM): 11% and 52%
%Inh (RIOK2): 0%
%Inh (RIOK3; 1 µM): 3% and 32%
%Inh (RIPK1; 1 µM): 35% and 0%
%Inh (RIPK2; 1 µM): 76% and 65%
%Inh (RIPK4; 1 µM): 13% and 42%

Cc1c2ccc(N(C)c3ccnc(Nc4cccc(S(N)(=O)=O)c4)n3)cc2nn1Cc1ccccc1.Cl.Cl [GW787226]
%Inh (PRKCI): 0%
%Inh (PRKCQ): 0%
%Inh (PRKD1): 0%
%Inh (PRKD2): 0%
%Inh (PRKD3): 0%
%Inh (PRKG1): 0%
%Inh (PRKG2): 0%
%Inh (PRKR): 0%
%Inh (PRKX): 0%
%Inh (PRP4): 0%
%Inh (PYK2): 9%
%Inh (QSK): 0%
%Inh (RAF1): 94.5%
%Inh (RET): 99.9%
%Inh (RIOK1): 0%
%Inh (RIOK2): 15%
%Inh (RIOK3): 0%
%Inh (RIPK1): 36%
%Inh (RIPK2): 95.9%
%Inh (RIPK4): 0%

O=c1cc(N2CCOCC2)nc2n(Cc3cccc4ccccc34)ccn12 [GSK2333389]
%Inh (PRKCI): 7%
%Inh (PRKCQ): 0%
%Inh (PRKD1): 0%
%Inh (PRKD2): 0%
%Inh (PRKD3): 23%
%Inh (PRKG1): 10%
%Inh (PRKG2): 0%
%Inh (PRKR): 0%
%Inh (PRKX): 26%
%Inh (PRP4): 2%
%Inh (PYK2): 17%
%Inh (QSK): 7%
%Inh (RAF1): 0%
%Inh (RET): 80%
%Inh (RIOK1): 8%
%Inh (RIOK2): 47%
%Inh (RIOK3): 0%
%Inh (RIPK1): 0%
%Inh (RIPK2): 0%
%Inh (RIPK4): 0%

O=c1cc(N2CCOCC2)nc2n(Cc3cccc(F)c3)ccn12 [GSK2297430]
%Inh (PRKCI): 0%
%Inh (PRKCQ): 11%
%Inh (PRKD1): 6%
%Inh (PRKD2): 0%
%Inh (PRKD3): 0%
%Inh (PRKG1): 10%
%Inh (PRKG2): 0%
%Inh (PRKR): 0%
%Inh (PRKX): 2%
%Inh (PRP4): 0%
%Inh (PYK2): 22%
%Inh (QSK): 0%
%Inh (RAF1): 0%
%Inh (RET): 31%
%Inh (RIOK1): 35%
%Inh (RIOK2): 11%
%Inh (RIOK3): 35%
%Inh (RIPK1): 0%
%Inh (RIPK2): 0%
%Inh (RIPK4): 0%

NS(=O)(=O)CCc1cccc(Nc2nccc(-c3c(-c4cccc(NC(=O)c5c(F)cccc5F)c4)nn4ccccc34)n2)c1 [GSK336735]
%Inh (PRKCI): 11%
%Inh (PRKCQ): 55%
%Inh (PRKD1): 40%
%Inh (PRKD2): 12%
%Inh (PRKD3): 56%
%Inh (PRKG1): 2%
%Inh (PRKG2): 0%
%Inh (PRKR): 0%
%Inh (PRKX): 13%
%Inh (PRP4): 18%
%Inh (PYK2): 29%
%Inh (QSK): 0%
%Inh (RAF1): 92.8%
%Inh (RET): 99.9%
%Inh (RIOK1): 38%
%Inh (RIOK2): 17%
%Inh (RIOK3): 26%
%Inh (RIPK1): 10%
%Inh (RIPK2): 97.9%
%Inh (RIPK4): 4%

NCC(NC(=O)c1cc(-c2cn[nH]c2)c(-c2ccnc3[nH]ccc23)s1)c1ccccc1.O=C(O)C(F)(F)F.O=C(O)C(F)(F)F (stereo not drawn) [GSK1325775]
%Inh (PRKCI): 25%
%Inh (PRKCQ): 90.3%
%Inh (PRKD1): 0%
%Inh (PRKD2): 45%
%Inh (PRKD3): 55%
%Inh (PRKG1): 84%
%Inh (PRKG2): 93.6%
%Inh (PRKR): 27%
%Inh (PRKX): 97.8%
%Inh (PRP4): 72%
%Inh (PYK2): 0%
%Inh (QSK): 9%
%Inh (RAF1): 0%
%Inh (RET): 18%
%Inh (RIOK1): 99.4%
%Inh (RIOK2): 34%
%Inh (RIOK3): 100%
%Inh (RIPK1): 19%
%Inh (RIPK2): 0%
%Inh (RIPK4): 31%

O=C(Nc1n[nH]c2cc(-c3cccc(F)c3)ccc12)C1CC1 [SB-735464]
%Inh (PRKCI): 0%
%Inh (PRKCQ): 5%
%Inh (PRKD1): 0%
%Inh (PRKD2): 0%
%Inh (PRKD3): 1%
%Inh (PRKG1): 16%
%Inh (PRKG2): 0%
%Inh (PRKR): 0%
%Inh (PRKX): 0%
%Inh (PRP4): 7%
%Inh (PYK2): 0%
%Inh (QSK): 28%
%Inh (RAF1): 15%
%Inh (RET): 0%
%Inh (RIOK1): 66%
%Inh (RIOK2): 40%
%Inh (RIOK3): 0%
%Inh (RIPK1): 38%
%Inh (RIPK2): 0%
%Inh (RIPK4): 18%

CSc1ccc(-c2cc3ncnc(SCC(=O)O)c3s2)cc1
%Inh (PRKCI): 0%
%Inh (PRKCQ): 0%
%Inh (PRKD1): 18%
%Inh (PRKD2): 0%
%Inh (PRKD3): 9%
%Inh (PRKG1): 0%
%Inh (PRKG2): 0%
%Inh (PRKR): 0%
%Inh (PRKX): 0%
%Inh (PRP4): 0%
%Inh (PYK2): 13%
%Inh (QSK): 0%
%Inh (RAF1): 0%
%Inh (RET): 8%
%Inh (RIOK1): 0%
%Inh (RIOK2): 0%
%Inh (RIOK3): 0%
%Inh (RIPK1): 0%
%Inh (RIPK2): 0%
%Inh (RIPK4): 0%

Cc1nnc(-c2ccc3ncc(-c4ccc(S(C)=O)cc4)n3c2)o1 (stereo not drawn)
%Inh (PRKCI): 0%
%Inh (PRKCQ): 0%
%Inh (PRKD1): 0%
%Inh (PRKD2): 13%
%Inh (PRKD3): 0%
%Inh (PRKG1): 0%
%Inh (PRKG2): 0%
%Inh (PRKR): 0%
%Inh (PRKX): 19%
%Inh (PRP4): 2%
%Inh (PYK2): 0%
%Inh (QSK): 0%
%Inh (RAF1): 49%
%Inh (RET): 9%
%Inh (RIOK1): 0%
%Inh (RIOK2): 0%
%Inh (RIOK3): 0%
%Inh (RIPK1): 0%
%Inh (RIPK2): 21%
%Inh (RIPK4): 24%

NCCNS(=O)(=O)c1ccc(-c2ccnc3[nH]ccc23)cc1 [GSK977617]
%Inh (PRKCI; 1 µM): 56% and 47%
%Inh (PRKCQ; 1 µM): 86% and 70%
%Inh (PRKD1; 1 µM): 49% and 33%
%Inh (PRKD2; 1 µM): 51% and 23%
%Inh (PRKD3; 1 µM): 45% and 33%
%Inh (PRKG1; 1 µM): 97.6% and 96.7%
%Inh (PRKG2; 1 µM): 98.6% and 98%
%Inh (PRKR; 1 µM): 52% and 42%
%Inh (PRKX; 1 µM): 94.7% and 92.2%
%Inh (PRP4; 1 µM): 28% and 20%
%Inh (PYK2; 1 µM): 31% and 21%
%Inh (QSK; 1 µM): 6% and 15%
%Inh (RAF1; 1 µM): 2% and 0%
%Inh (RET; 1 µM): 28% and 19%
%Inh (RIOK1; 1 µM): 91.4%
%Inh (RIOK2; 1 µM): 93.8% and 88%
%Inh (RIOK3; 1 µM): 78% and 84%
%Inh (RIPK1; 1 µM): 9% and 8%
%Inh (RIPK2): 0%
%Inh (RIPK4; 1 µM): 50% and 29%

— PMC5540273 (PLoS ONE, 2017)
